# Results as given in PubChem BioAssay.
# Values without a mark were called inactive. The list shows a part of the results. The source made the active and inactive calls. Cut-off read from the data, not from the text of the source, unless noted: active = inhibition above about 30%; inactive = the rest.
# Legend:
# [1] = biological target: Sphingosine 1-phosphate receptor 4 (Homo sapiens) (UniProt O95977); assay: blockers of human S1P4 signalling – cell-based, confirmation (AID 1524); conditions: S1P4-expressing cell line, antagonist mode, reporter read-out; at 4.98 µM; hits give high values
# [2] = biological target: Sphingosine 1-phosphate receptor 1 (Homo sapiens) (UniProt P21453); assay: blockade of human S1P1 receptor – cell-based, counter-screen for S1P4 antagonist project (AID 1564; in the data active = inhibition above about 40%;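 note: receptor stimulated with S1P near its EC80; 0% = agonist stimulated wells and 100% = vehicle only wells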); conditions: cell-based S1P1 antagonist counterscreen, at 4.98 µM, hits give high values
# [3] = biological target: Peroxisome proliferator-activated receptor gamma (Homo sapiens) (UniProt P37231); assay: retested PPARg-SRC-2 recruitment enhancers – biochemical, HTS, confirmation (AID 1297; in the data active = activation above about 22%;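 note: 0% = vehicle alone and 100% = reference agonist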); conditions: biochemical SRC-2 recruitment by PPARgamma; at 8 µM; hits give high values
# [4] = biological target: Peroxisome proliferator-activated receptor gamma (Homo sapiens) (UniProt P37231); assay: retest of SRC-1 recruitment enhancers for PPARgamma – biochemical, confirmation (AID 1300; in the data active = activation above about 20%;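 note: 0% = vehicle wells and 100% = reference agonist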); conditions: PPARgamma–SRC-1 coactivator recruitment biochemical assay; at 8 µM; hits give high values
# [5] = biological target: Peroxisome proliferator-activated receptor gamma (Homo sapiens) + Nuclear receptor coactivator 3 (Homo sapiens) (UniProt P37231+Q9Y6Q9); assay: agonists promoting SRC-3 binding to PPARgamma – biochemical, confirmation (AID 1301; in the data active = activation above about 24%;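 note: 0% = vehicle wells and 100% = reference agonist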); conditions: biochemical PPARgamma-SRC-3 coactivator recruitment, agonist mode; at 8 µM; hits give high values
# [6] = biological target: Protein-arginine deiminase type-4 (Homo sapiens) (UniProt Q9UM07); assay: protein arginine deiminase 4 blockade, retest – biochemical, fluorescence polarization, confirmation (AID 488796;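 active = mean inhibition across replicates above the hit cutoff set by the earlier primary screen, cut at about 15% in these data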;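 note: inhibitors block active-site labeling by the probe so polarization falls; 0% = PAD4 with probe and DMSO and 100% = probe without PAD4 enzyme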); conditions: recombinant PAD4, RCA probe fluorescence polarization; at 6.36 µM; hits give high values
# [7] = biological target: Serine protease HTRA1 (Homo sapiens) (UniProt Q92743); assay: confirming inhibition of human HTRA1 – biochemical, fluorescence polarization, confirmation (AID 540248;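 active = mean inhibition over three repeats above a set limit taken from the earlier primary screen, cut at about 37% in these data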;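 note: 0% = HTRA1 with DMSO and 100% = wells lacking HTRA1; inhibitors block probe binding so polarization drops and inhibition rises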); conditions: recombinant HTRA1, FP-rhodamine activity-based probe, at 5.96 µM, hits give high values
# [8] = biological target: (Lyso)-N-acylphosphatidylethanolamine lipase (Mus musculus) (UniProt Q8VD66); assay: mouse ABHD4 hydrolase blockers, triplicate – biochemical, fluorescence polarization, confirmation (AID 720658;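 active = mean inhibition across replicates above the hit cutoff set in the primary screen, cut at about 30% in these data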;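 note: 0% = wild-type ABHD4 with DMSO and 100% = catalytically dead S159A mutant with DMSO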); conditions: purified mABHD4, FP-Rh probe fluorescence polarization; at 8.92 µM; hits give high values
# [9] = biological target: Neuropeptide Y receptor type 2 (Homo sapiens) (UniProt P49146); assay: human Y2 receptor positive modulation or activation – cell-based, confirmation (AID 1539; in the data active = activation above about 33%); conditions: cell-based NPY-Y2 potentiator/agonist assay; at 3.6 µM; hits give high values
# [10] = biological target: Neuropeptide Y receptor type 1 (Homo sapiens) (UniProt P25929); assay: human Y1 receptor positive modulation or activation – cell-based, fluorescence, counter-screen for NPY-Y2 potentiator project (AID 1651; in the data active = activation above about 45%;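 note: cells stimulated with submaximal NPY then isoproterenol with phosphodiesterase inhibitor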); conditions: Y1 HEK293-CNG cells, membrane potential fluorescence; at 3.6 µM; hits give high values
# [11] = biological target: Neuropeptide Y receptor type 1 (Homo sapiens) (UniProt P25929); assay: human Y1 receptor agonism, CNGC membrane potential – cell-based, fluorescence, selectivity assay for NPY-Y2 potentiator project (AID 1702;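 active = activation above the mean of DMSO-only control wells plus 3 SD, cut at about 18% in these data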;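 note: cells stimulated with 1 µM isoproterenol plus the PDE inhibitor Ro 20-1724; 0% = isoproterenol with DMSO and no NPY and 100% = 40 nM NPY; Y1 agonists lower the membrane potential dye signal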); conditions: HEK293 Y1-CNGC, at 3.6 µM, hits give high values
# [12] = blockers of isoproterenol-driven CNG channel signal – cell-based, HEK293-CNG parental, membrane potential fluorescence, counter-screen for NPY-Y2 potentiator project (AID 1703;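 active = inhibition above the control-well mean plus 3 SD of those wells, cut at about 22% in these data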;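 note: 0% = DMSO with isoproterenol and 100% = DMSO without isoproterenol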); conditions: isoproterenol cAMP, at 3.6 µM, hits give high values
# [13] = biological target: Neuropeptide Y receptor type 2 (Homo sapiens) (UniProt P49146); assay: agonism at human Y2 receptor without NPY – cell-based, fluorescence, counter-screen for NPY-Y2 potentiator project (AID 1710;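 active = activation above the mean of solvent-only control wells plus 3 SD, cut at about 10% in these data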;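 note: cells stimulated by isoproterenol with no NPY added so direct agonism is tested; 0% = DMSO with isoproterenol alone and 100% = NPY at EC100 plus isoproterenol; agonism lowers probe fluorescence through less cAMP and CNG channel opening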); conditions: HEK293 Y2/CNGC cells, membrane potential fluorescence, agonist mode; at 3.6 µM; hits give high values
# [14] = reduced OD of T4-infected AddAB+ E. coli – absorbance, E. coli V3065, T4 phage, triplicate, AddAB inhibitor project, confirmation (AID 488942;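 active = mean inhibition above a set limit taken from the earlier primary screen, cut at about 13% in these data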;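 note: higher means less bacterial growth since AddAB block lets phage replicate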); conditions: E. coli V3065 expressing H. pylori AddAB, at 11.9 µM, hits give high values, T4 phage with gene 2 nonsense mutations
# [15] = reduced OD of phage-infected RecBCD+ V66 E. coli – absorbance, mutant T4 phage, counter-screen for AddAB inhibitor project (AID 488955;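 active = mean inhibition above the mean of solvent-only control wells plus 3 SD, cut at about 4% in these data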;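 note: optical density read after an 18 h incubation at 37 °C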); conditions: OD growth, at 11.9 µM, hits give high values
# [16] = bacterial growth inhibitors – absorbance, counter-screen for AddAB inhibitor project, confirmation (AID 488956; in the data active = inhibition above about 25%); conditions: bacterial viability, absorbance (AddAB counterscreen); at 11.9 µM; hits give high values
# [17] = biological target: Nuclear receptor coactivator 3 (Homo sapiens) (UniProt Q9Y6Q9); assay: NCOA3 GAL4-fusion reporter inhibition – cell-based, luminescence, quadruplicate, confirmation (AID 588792;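 active = mean inhibition over 43.08%, the solvent-only control mean plus 3 SD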;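 note: 0% = DMSO treated cells and 100% = gossypol at 36 µM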); conditions: HEK293 GAL4-SRC3 luciferase reporter, at 3.6 µM, hits give high values
# [18] = system: transactivating tegument protein VP16 (Human herpesvirus 1), Gal4-VP16 luciferase reporter; assay: repression of VP16-driven luciferase reporter – cell-based, luminescence, high throughput, counter-screen for SRC3 inhibitor project (AID 588794); conditions: mammalian cells, at 3.6 µM, hits give high values
# [19] = biological target: Nuclear receptor coactivator 1 (Homo sapiens) (UniProt Q15788); assay: NCOA1 GAL4-fusion reporter inhibition – cell-based, luminescence, quadruplicate, confirmation (AID 588820;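 active = mean inhibition above 46.68%, the untreated control wells mean plus 3 SD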;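 note: 0% = DMSO wells and 100% = gossypol 36 µM treated wells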); conditions: HEK293 GAL4-SRC1 luciferase reporter, at 3.6 µM, hits give high values
# [20] = repression of VP16-driven luciferase reporter – cell-based, luminescence, high throughput, counter-screen for SRC1 inhibitor project (AID 588824; in the data active = inhibition above about 25%); conditions: cell-based VP16 transactivation luciferase luminescence; at 3.6 µM; hits give high values
# [21] = biological target: Photoreceptor-specific nuclear receptor (Homo sapiens) (UniProt Q9Y5X4); assay: retest of NR2E3-NCOR disrupting agonists – cell-based, luminescence, CHO-S two-hybrid, confirmation (AID 624378;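 active = average inhibition above a cutoff equal to the mean inhibition of all tested compounds plus one SD, cut at about 70% in these data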;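 note: 0% = DMSO in NR2E3 cells and 100% = DMSO in cells lacking NR2E3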); conditions: CHO-S mammalian two-hybrid NR2E3-NCOR, luciferase luminescence; at 3.98 µM; hits give high values
# [22] = nonselective effects on VP16 transactivation – cell-based, luminescence, CHO-S, high throughput, counter-screen for NR2E3 agonist project, confirmation (AID 624379;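 active = mean inhibition above a cutoff equal to the average over all tested compounds plus one standard deviation, cut at about 70% in these data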;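 note: 0% = DMSO with VP16-transfected cells and 100% = DMSO with cells lacking VP16; higher means less reporter light so more repression of VP16 activity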); conditions: CHO-S GAL4-VP16 luciferase reporter, at 3.98 µM, hits give high values
# [23] = StAR promoter reporter inhibitors, counter-screen for LRH-1 inverse agonist project, cell-based, luminescence, high throughput (AID 651611; in the data active = inhibition above about 28%); conditions: StAR promoter luciferase reporter counterscreen, at 3.6 µM, hits give high values
# [24] = biological target: Nuclear receptor subfamily 5 group A member 2 (Homo sapiens) (UniProt O00482); assay: NR5A2 activity suppression in reporter cells – cell-based, luminescence, confirmation (AID 651613; in the data active = inhibition above about 42%;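 note: HEK293T cells co-transfected with LRH-1 and StAR promoter luciferase reporter; 0% = vehicle wells and 100% = parental cells lacking receptor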); conditions: cell-based LRH-1 luciferase reporter, inverse agonism; at 3.6 µM; hits give high values
# [25] = biological target: Steroidogenic factor 1 (Homo sapiens) (UniProt Q13285); assay: inverse agonism at SF1 nuclear receptor – cell-based, luminescence, high throughput, counter-screen for LRH-1 inverse agonist project (AID 651614; in the data active = inhibition above about 44%;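 note: cells cotransfected with StAR promoter reporter and SF1 expression vector; 0% = vehicle on cells with receptor and 100% = vehicle on cells lacking receptor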); conditions: cell-based SF1 luciferase reporter, at 3.6 µM, hits give high values
# [26] = compounds suppressing VP16-driven luciferase signal – cell-based, luminescence, high throughput, counter-screen for LRH-1 inverse agonist project (AID 651615; in the data active = inhibition above about 33%); conditions: Gal4-VP16 luciferase reporter cells, at 3.6 µM, hits give high values
# [27] = reduced OD of V66 E. coli with T4 gene 2 phage – absorbance, RecBCD inhibitor project, confirmation (AID 651982;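 active = mean inhibition over triplicates exceeding the hit threshold derived in the original primary screen, cut at about 11% in these data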); conditions: E. coli V66 + T4 2- phage, growth OD; at 11.9 µM; hits give high values
# [28] = bacterial growth inhibition – absorbance, high throughput, counter-screen for RecBCD inhibitor project (AID 651983; in the data active = inhibition above about 20%;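 note: E. coli strain V66 grown with compound alone and no phage infection; 0% = bacteria with DMSO vehicle only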); conditions: E. coli viability, absorbance (OD) growth; at 11.9 µM; hits give high values
# [29] = reduced optical density, T4-challenged addAB+ bacteria – absorbance, E. coli V3065, T4 phage, counter-screen for RecBCD inhibitor project, confirmation (AID 651984;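 active = mean inhibition above the solvent-only control wells' mean plus 3 SD, cut at about 22% in these data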;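 note: higher means less bacterial growth from phage killing when AddAB is blocked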); conditions: E. coli expressing H. pylori AddAB + T4 phage, OD growth; at 11.9 µM; hits give high values; gene 2 mutant T4, recBCD-deleted host
# [30] = VP16-driven transactivation reporter suppression – cell-based, luminescence, HEK293, counter-screen for COUP-TFII antagonist project (AID 687007; in the data active = inhibition above about 13%); conditions: HEK293 Gal4-VP16 luciferase reporter, at 8.5 µM, hits give high values
# [31] = biological target: COUP transcription factor 2 (Homo sapiens) (UniProt P24468); assay: retest of COUP-TFII reporter suppressors – cell-based, luciferase reporter, HEK293, triplicate, confirmation (AID 687008;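 active = mean inhibition over three repeats above a set limit taken from the earlier primary screen, cut at about 38% in these data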;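 note: 100% = cells given the luciferase reporter alone without the COUP-TF2 vector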); conditions: HEK293 NGFI-A luciferase reporter, luminescence; at 8.5 µM; hits give high values
# COUP transcription factor 2 (Homo sapiens), sequence (P24468 whole entry, looked up): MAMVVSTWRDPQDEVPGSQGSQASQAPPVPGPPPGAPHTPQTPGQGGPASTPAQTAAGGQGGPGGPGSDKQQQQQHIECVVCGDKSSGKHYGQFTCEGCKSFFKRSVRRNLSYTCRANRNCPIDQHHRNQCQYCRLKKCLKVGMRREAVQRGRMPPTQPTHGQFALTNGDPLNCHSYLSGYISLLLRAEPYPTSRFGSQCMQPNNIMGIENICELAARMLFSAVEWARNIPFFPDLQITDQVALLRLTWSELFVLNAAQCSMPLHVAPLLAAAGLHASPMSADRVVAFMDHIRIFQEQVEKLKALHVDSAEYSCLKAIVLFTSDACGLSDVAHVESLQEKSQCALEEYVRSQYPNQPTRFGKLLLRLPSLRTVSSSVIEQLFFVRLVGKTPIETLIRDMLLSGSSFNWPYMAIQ
# Sphingosine 1-phosphate receptor 4 (Homo sapiens), sequence (O95977 whole entry, looked up): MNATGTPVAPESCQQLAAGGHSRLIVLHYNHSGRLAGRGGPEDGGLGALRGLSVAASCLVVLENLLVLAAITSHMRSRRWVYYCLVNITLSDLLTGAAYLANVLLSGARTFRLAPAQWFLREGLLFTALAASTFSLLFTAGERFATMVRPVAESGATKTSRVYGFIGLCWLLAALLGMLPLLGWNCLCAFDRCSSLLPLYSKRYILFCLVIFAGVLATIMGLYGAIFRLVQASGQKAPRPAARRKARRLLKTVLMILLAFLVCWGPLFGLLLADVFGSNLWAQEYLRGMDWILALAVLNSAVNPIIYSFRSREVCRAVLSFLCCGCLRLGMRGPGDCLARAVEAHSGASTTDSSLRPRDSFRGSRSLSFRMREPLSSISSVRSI
# Sphingosine 1-phosphate receptor 1 (Homo sapiens), sequence (P21453 whole entry, looked up): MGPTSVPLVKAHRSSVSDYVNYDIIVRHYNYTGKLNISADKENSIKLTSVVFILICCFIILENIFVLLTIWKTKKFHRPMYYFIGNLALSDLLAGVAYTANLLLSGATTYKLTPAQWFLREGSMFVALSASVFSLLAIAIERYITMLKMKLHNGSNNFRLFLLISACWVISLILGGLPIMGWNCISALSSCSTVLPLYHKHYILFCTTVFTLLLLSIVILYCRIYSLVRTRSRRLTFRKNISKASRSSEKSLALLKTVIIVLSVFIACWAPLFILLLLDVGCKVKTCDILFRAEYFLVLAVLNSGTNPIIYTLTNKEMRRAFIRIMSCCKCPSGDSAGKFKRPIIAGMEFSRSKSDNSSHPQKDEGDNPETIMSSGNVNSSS
# Peroxisome proliferator-activated receptor gamma (Homo sapiens), sequence (P37231 whole entry, looked up): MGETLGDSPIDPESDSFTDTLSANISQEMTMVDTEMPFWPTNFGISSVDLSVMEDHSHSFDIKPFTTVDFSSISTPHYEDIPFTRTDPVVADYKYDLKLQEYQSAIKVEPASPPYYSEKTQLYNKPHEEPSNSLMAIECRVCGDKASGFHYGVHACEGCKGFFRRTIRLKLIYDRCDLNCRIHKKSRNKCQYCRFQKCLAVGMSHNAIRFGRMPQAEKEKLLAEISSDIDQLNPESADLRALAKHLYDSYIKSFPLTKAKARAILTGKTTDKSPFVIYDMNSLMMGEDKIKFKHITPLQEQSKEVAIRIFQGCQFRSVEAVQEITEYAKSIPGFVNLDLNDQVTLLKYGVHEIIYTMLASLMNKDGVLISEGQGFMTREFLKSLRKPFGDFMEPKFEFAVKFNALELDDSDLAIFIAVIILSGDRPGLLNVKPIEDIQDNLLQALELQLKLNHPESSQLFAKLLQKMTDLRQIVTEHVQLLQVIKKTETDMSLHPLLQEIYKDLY
# Peroxisome proliferator-activated receptor gamma (Homo sapiens) + Nuclear receptor coactivator 3 (Homo sapiens), sequence (P37231 whole entry, looked up): as above
# Peroxisome proliferator-activated receptor gamma (Homo sapiens) + Nuclear receptor coactivator 3 (Homo sapiens), sequence (Q9Y6Q9 whole entry, looked up): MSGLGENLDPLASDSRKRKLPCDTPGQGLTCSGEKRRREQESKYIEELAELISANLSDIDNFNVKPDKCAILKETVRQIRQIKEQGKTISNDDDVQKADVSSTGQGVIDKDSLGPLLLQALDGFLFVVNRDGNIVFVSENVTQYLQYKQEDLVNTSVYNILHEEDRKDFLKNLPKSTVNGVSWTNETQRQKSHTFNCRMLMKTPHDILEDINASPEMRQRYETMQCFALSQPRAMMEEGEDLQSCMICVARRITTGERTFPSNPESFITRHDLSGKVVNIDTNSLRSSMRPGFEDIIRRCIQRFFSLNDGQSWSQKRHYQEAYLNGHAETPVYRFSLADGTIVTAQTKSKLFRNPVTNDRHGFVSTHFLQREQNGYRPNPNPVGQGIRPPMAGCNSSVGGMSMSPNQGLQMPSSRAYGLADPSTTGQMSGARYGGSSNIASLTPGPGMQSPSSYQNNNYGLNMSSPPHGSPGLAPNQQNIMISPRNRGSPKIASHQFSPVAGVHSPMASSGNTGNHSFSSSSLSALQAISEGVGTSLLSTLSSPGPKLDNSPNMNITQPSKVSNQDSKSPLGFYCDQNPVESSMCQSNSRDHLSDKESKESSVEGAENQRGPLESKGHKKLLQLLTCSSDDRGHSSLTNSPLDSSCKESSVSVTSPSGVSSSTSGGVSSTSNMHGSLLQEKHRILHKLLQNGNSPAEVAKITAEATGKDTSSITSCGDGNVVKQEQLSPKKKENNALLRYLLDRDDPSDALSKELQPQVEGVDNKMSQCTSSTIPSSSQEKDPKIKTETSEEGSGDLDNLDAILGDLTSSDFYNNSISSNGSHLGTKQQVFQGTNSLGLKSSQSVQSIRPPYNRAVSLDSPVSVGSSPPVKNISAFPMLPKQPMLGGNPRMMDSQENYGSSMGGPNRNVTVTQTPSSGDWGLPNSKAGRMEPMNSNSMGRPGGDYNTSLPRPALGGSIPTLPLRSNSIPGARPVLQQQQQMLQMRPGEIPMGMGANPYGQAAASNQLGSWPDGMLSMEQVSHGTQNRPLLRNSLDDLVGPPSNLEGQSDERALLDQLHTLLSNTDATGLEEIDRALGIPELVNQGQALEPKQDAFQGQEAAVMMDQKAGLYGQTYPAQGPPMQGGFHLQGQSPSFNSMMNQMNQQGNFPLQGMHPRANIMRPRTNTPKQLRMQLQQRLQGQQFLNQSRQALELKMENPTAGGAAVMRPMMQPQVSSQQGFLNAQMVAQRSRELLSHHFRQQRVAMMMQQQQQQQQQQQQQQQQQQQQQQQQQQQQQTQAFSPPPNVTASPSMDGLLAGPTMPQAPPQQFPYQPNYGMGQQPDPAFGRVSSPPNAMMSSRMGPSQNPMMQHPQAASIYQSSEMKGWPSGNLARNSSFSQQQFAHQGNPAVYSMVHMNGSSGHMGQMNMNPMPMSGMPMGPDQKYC
# Neuropeptide Y receptor type 2 (Homo sapiens), sequence (P49146 whole entry, looked up): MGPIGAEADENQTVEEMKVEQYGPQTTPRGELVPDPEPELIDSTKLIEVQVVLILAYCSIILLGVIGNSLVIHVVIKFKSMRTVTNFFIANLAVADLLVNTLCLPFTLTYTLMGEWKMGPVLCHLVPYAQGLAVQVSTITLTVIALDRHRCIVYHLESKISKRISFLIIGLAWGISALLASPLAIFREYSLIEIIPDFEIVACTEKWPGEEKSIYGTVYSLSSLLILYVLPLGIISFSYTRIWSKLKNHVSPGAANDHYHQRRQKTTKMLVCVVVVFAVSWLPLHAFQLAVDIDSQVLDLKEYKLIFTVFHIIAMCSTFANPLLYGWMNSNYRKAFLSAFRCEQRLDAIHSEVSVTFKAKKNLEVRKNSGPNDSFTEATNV
# Neuropeptide Y receptor type 1 (Homo sapiens), sequence (P25929 whole entry, looked up): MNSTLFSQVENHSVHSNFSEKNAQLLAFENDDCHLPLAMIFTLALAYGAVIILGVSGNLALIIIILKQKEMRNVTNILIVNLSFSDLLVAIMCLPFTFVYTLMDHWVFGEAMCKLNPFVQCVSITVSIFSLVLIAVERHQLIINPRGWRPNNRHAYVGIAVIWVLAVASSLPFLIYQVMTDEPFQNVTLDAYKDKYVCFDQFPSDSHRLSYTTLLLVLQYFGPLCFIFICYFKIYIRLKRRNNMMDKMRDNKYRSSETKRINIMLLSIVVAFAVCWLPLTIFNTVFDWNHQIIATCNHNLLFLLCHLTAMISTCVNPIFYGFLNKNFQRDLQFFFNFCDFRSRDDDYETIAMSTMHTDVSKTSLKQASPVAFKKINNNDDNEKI
# Nuclear receptor coactivator 3 (Homo sapiens), sequence (Q9Y6Q9 whole entry, looked up, the tested form may be a part): as the sequence (Q9Y6Q9 whole entry, looked up) above
# Photoreceptor-specific nuclear receptor (Homo sapiens), sequence (Q9Y5X4 whole entry, looked up): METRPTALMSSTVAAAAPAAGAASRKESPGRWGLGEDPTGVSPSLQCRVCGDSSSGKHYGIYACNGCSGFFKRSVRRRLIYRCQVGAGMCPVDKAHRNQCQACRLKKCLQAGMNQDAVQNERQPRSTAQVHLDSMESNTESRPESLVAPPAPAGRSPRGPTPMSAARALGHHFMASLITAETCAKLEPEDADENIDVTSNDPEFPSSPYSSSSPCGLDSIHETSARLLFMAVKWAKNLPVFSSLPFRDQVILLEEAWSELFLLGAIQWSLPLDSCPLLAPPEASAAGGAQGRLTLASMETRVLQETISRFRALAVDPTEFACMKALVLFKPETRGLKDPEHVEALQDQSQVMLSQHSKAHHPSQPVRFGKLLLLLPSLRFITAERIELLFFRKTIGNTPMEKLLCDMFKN
compound,measurement,setting,value
CNc1ccc(SC#N)cc1,inhibition,[1],8.17%
same,inhibition,[2],-1.31%
COc1ccc(-c2csc(NC3OC(=O)c4ccccc43)n2)cc1 (stereo not given),inhibition,[1],19.3%
same,inhibition,[2],-6.85%
Cc1cc2oc(C(=O)Nc3c(C)n(C)n(-c4ccccc4)c3=O)c(C)c2cc1Cl,inhibition,[1],63.1% (active)
same,inhibition,[2],19.1%
Nc1ccc(Nc2ccccc2)cc1,activation,[3],10.1%
same,activation,[4],5.63%
same,activation,[5],6.91%
same,inhibition,[6],6.93%
same,inhibition,[7],54.5% (active)
same,inhibition,[8],36.4% (active)
CC(C)c1ccc(N2CCN(C(=O)c3ccccc3NC(=O)/C=C(\C(=O)O)c3ccccc3)CC2)cc1,inhibition,[1],102% (active)
same,inhibition,[2],62.4% (active)
CCc1c(-c2ccccc2)nc(N)c(C#N)c1-c1cccs1,activation,[3],11.1%
same,activation,[4],13.3%
same,activation,[5],8.84%
O=C(CC(O)(C(F)(F)F)C(F)(F)F)Nc1ccc(Cl)c(Cl)c1,inhibition,[1],37.4% (active)
same,activation,[9],17%
same,inhibition,[2],8.72%
same,activation,[10],-22.8%
same,activation,[11],-13.7%
same,inhibition,[12],-7.55%
same,activation,[13],11.5% (active)
same,inhibition,[14],16.9% (active)
same,inhibition,[15],21.6% (active)
same,inhibition,[16],16.9%
same,inhibition,[17],58.7% (active)
same,inhibition,[18],65.2% (active)
same,inhibition,[19],46.4%
same,inhibition,[20],74.2% (active)
same,inhibition,[21],99.8% (active)
same,inhibition,[22],89.7% (active)
same,inhibition,[23],74.3% (active)
same,inhibition,[24],102% (active)
same,inhibition,[25],90.4% (active)
same,inhibition,[26],88.5% (active)
same,inhibition,[27],16.8% (active)
same,inhibition,[28],20.4% (active)
same,inhibition,[29],22.1% (active)
same,inhibition,[30],20.4% (active)
same,inhibition,[31],62.1% (active)
CCc1ccc(-n2c(SCc3cc(=O)n4cc(Br)ccc4n3)nc3[nH]ncc3c2=O)cc1,activation,[3],40.9% (active)
same,activation,[4],26.6% (active)
same,activation,[5],28.8% (active)
C[C@@H](NC(=O)OC(C)(C)C)c1nnc(S(=O)(=O)Cc2ccccc2)o1,inhibition,[1],83.4% (active)
same,inhibition,[2],36.6%
CCn1c(SCC(=O)Nc2cccc(F)c2)nnc1-c1cc2cc(Br)ccc2o1,activation,[3],18%
same,activation,[4],15%
same,activation,[5],14.3%
